High-throughput results deposited in PubChem by National Center for Advancing Translational Sciences (NCATS).
Shiga inhibitor: inhibitors of Shiga toxin in Vero cells | Vero cells, Shiga toxin protein synthesis inhibition reporter | inhibition, % at 38.7 µM | 9.2% of 290,000 active; in the data active means inhibition mostly above about 28%, no sharp cut-off; inactive means mostly below about 43%; further: 0% is about no effect
LmPK inh: blocks Leishmania mexicana pyruvate kinase activity; purified LmPK, Kinase-Glo ATP luminescence, 1 h; Potency, µM (titrated, usually from 57.5 µM), for the others: at the highest dose activity change, negative = inhibition, hits mostly inhibitors; 0.37% of 290,000 active; AID 1721; further: potency means the concentration at half of the fitted maximal effect; on the % scale 0 is the no-effect control and ±100 the full control effect
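Kinase-Glo luminescence read after 1 h RT reaction of 0.1 nM LmPK with 0.5 mM PEP and 0.1 mM ADP. Activity scaled between uninhibited and enzyme-free controls.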
Giardia FBPA inh: blocks Giardia fructose-bisphosphate aldolase activity; Potency, µM (series often up to 59.6 µM), without a hit: at the top dose activity, negative = inhibition, actives largely listed as inhibitors; 0.71% of 290,000 active; purified Giardia FBPA; A8B2U2; further: potency means the concentration at half of the fitted maximal effect; on the % scale 0 is the no-effect control and ±100 the full control effect; nearly all actives have a fitted effect of over 55% in size
Target sequence (A8B2U2 whole entry, looked up): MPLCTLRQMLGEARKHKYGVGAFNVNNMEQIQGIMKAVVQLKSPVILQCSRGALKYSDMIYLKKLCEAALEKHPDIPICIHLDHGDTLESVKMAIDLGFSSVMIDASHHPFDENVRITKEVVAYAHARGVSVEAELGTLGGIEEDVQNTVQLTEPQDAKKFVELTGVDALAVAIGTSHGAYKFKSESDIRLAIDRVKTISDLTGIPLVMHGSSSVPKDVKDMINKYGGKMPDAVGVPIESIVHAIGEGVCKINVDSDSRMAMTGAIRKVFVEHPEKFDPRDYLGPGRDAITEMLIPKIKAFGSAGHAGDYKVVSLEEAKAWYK
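40 nM FBPA preincubated 10 min at RT with compound (up to 57.5 uM final), then substrate plus GAPDH/TPI/NAD/arsenate coupling and diaphorase/resazurin added. Fluorescence read after 20 min at RT, 525/598 nm.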
Tb PYK inh: blocks Trypanosoma brucei pyruvate kinase; 0.12% of 410,000 active; Q57TT1; Potency, µM (highest dose often 76.8 µM), for the others: at the highest dose activity, negative = inhibition, actives largely listed as inhibitors; TbPYK enzyme, Kinase-Glo Plus ATP luminescence, 45 min; AID 624173; further: potency means the concentration at half of the fitted maximal effect; on the % scale 0 is the no-effect control and ±100 the full control effect; nearly all actives have a fitted effect of over 50% in size
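Readout: single end-point luminescence (Kinase-Glo Plus, 10 min). Reaction conditions were TbPYK/substrate plus 130 uM ADP, 45 min at RT, pH 7.2 TEA buffer. No-enzyme wells served as controls, and data were normalized before concentration-response fitting.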
CHX counter: counter-screen for Shiga toxin inhibitors: cycloheximide protein synthesis inhibition; cell reporter, cycloheximide protein synthesis inhibition counterscreen; max response, %; 12% of 300,000 active; AID 2314; in the data active means max response mostly above about 13%, no sharp cut-off; inactive means mostly below about 14%; further: read at 38.3 µM for the half of the compounds with a filed dose; 0% is about no effect
Sm TGR block: blocks Schistosoma mansoni thioredoxin glutathione reductase; purified TGR, DTNB reduction, TNB absorbance 405 nm; 3% of 360,000 active; Potency, µM (doses to about 114 µM), inactives show at the highest dose activity change, negative = inhibition, actives largely listed as inhibitors; Q962Y6; further: potency means the concentration at half of the fitted maximal effect; on the % scale 0 is the no-effect control and ±100 the full control effect; nearly all actives have a fitted effect of over 60% in size
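TGR 20 nM + NADPH 100 uM (dispensed conc.), cpd preinc 15 min RT; start with NADPH (500 uM addition) then DTNB (15 mM addition). Kinetic TNB absorbance, 405 nm filter. Four-parameter Hill fit across titration.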
An asterisk follows results filed as active; ? = inconclusive; . = no result shown; [ ] = remark or other dose. Only a selection was taken, and hits are over-represented in it overall. Unless noted, the call rests on the fitted dose curve; in most records, active means well fitted curve in the direction sought with a large enough effect; inconclusive means small, poorly fitted or top-dose-only effect, or another doubt; inactive means no such curve, though single readings can be large; an effect the other way counts as inactive or inconclusive.

SMILES	Shiga inhibitor	LmPK inh	Giardia FBPA inh	Tb PYK inh	CHX counter	Sm TGR block
Fc1ccccc1Nc1nc2ccccc2n2nnnc12	53	5%	-7%	-3%	41*	-31%
c1ccc(CSc2nc3ccccc3[nH]2)cc1	57*	?	-1%	2%	44*	0%
Oc1nc(Nc2ccccc2)sc1/C=C1\C=Nc2ccccc21	64*	-7%	-7%	3%	49*	10%
Cc1c(NC(=O)[C@@H](NC(=O)c2ccc(Cl)c([N+](=O)[O-])c2)C(C)C)c(=O)n(-c2ccccc2)n1C	.	.	.	0%	.	.
Cc1ccc(C)c(NC(=O)c2cc(-c3cc(C)c(C)cc3O)n[nH]2)c1	61*	0%	2%	4%	30*	29%
O=C(Cc1cccc2ccccc12)Nc1cccnc1	-12	-4%	1%	0%	4	-1%
COc1ccc2nc(N=Nc3ccc(N(C)C)cc3)sc2c1	126*	?	1%	-23%	31*	-1%
CCOC(=O)c1ccc(NC(=O)c2cc(=O)c3cc(CC)ccc3o2)cc1	.	.	.	2%	.	3%
Cc1ccc(CN(C(=O)c2cc3ccccc3oc2=O)C2CCS(=O)(=O)C2)cc1 (centres undefined)	73*	-13%	-1%	-1%	39*	10%
COc1ccc(C(C)=O)cc1CN(C)C	17	-1%	-16%	1%	-1	5µM*
COc1ccccc1CNc1nc2c(S(=O)(=O)c3ccccc3)nnn2c2ccc(Cl)cc12	.	.	.	1%	.	-2%
COc1ccc(-c2ccc(SCC(=O)NCC3CCCO3)nn2)cc1OC (centres undefined)	7	4%	1%	3%	21*	11%
O=C(O)c1cc(N/N=C/c2cccnc2)ccc1Cl	133*	1%	-8%	-2%	63*	?
O=C(NCCN1CCOCC1)C1(C(F)(F)F)CC(CCCO)CCCO1 (centres undefined)	-4	.	6%	.	-2	.
Cc1ccc(C(=O)COc2ccccc2-c2ccccc2)cc1C	23	2%	12%	2%	-2	1%
COc1ccc(N(C(=O)c2ccc(C(C)(C)C)cc2)S(=O)(=O)c2ccc(Cl)cc2)cc1	.	.	.	-7%	.	2%
CCC(C)(C)NC(=O)/C=C/c1cnc2ccccc2n1	77*	1%	-14%	2%	73*	-5%
Brc1csc(/C=N/Nc2nc3ccccc3s2)c1	92*	-5%	-5%	2%	38*	-1%
Cc1ccc2cc(/C=N/NC(=O)[C@H]3C[C@@H]3c3ccccc3)c(Cl)nc2c1	10	2%	9%	-10%	16*	2%
Cc1cccc(N2CSC3=C(C#N)C(c4ccc(C)o4)CC(=O)N3C2)c1 (centres undefined)	26	2%	?	.	11*	11µM*
O=C(Nc1nnc(-c2ccc(F)cc2)s1)c1ccco1	34	6%	-5%	1%	9	1%
Cc1cc(C(=O)CSc2nnnn2-c2ccc(Cl)cc2)c(C)n1CC1CCCO1 (centres undefined)	-11	2%	3%	13%	0	4%
CC1=C(C(=O)OC2CCCC2)C(c2ccc(F)cc2F)CC(=O)N1 (centres undefined)	.	.	.	0%	.	0%
CCOc1ccc2nc(SCC)[nH]c2c1	125*	1%	-3%	-9%	54*	9%
C/C(=N\OCc1ccc(C#N)cc1)c1ccccc1	70*	-27%	-2%	3%	42*	-1%
SMILES	Shiga inhibitor	LmPK inh	Giardia FBPA inh	Tb PYK inh	CHX counter	Sm TGR block
C[C@@H](c1ccccc1)N1C(=O)[C@H]2[C@H]3[C@H](O)[C@H](O)C/C(=N/OCc4ccccc4)[C@H]3CC[C@@H]2C1=O	.	.	0%[12.9 µM]	.	.	.
CC1=NN(C(N)=S)C(=O)C1N=Nc1ccc(Cl)cc1 (centres undefined)	77*	-6%	18%	-2%	33*	-15%
CC1CCN(C(=O)CNC(=O)c2cccc(OC(F)F)c2)CC1	49*	-2%	5%	1%	18*	-5%
O=C(NCCCN1CCCC1=O)C1CCN(S(=O)(=O)c2ccccc2)CC1	.	.	.	1%	.	-9%
Cc1ccc(-c2cc3nccc(-c4cc([N+](=O)[O-])ccc4O)n3n2)cc1	.	.	.	5%	.	-2%
O=C(CSc1nc2ccccc2n1S(=O)(=O)c1cccc([N+](=O)[O-])c1)NCc1cccs1	18	1%	8%	-17%	27*	7%
COc1ccc(/C=N/c2oc(-c3ccccc3)cc2C#N)cc1OC	62*	-2%	?	-14%	23*	?
CCOC(=O)c1ccc(NC(=O)CC2Sc3ncnn3C2=O)cc1 (centres undefined)	-1	5%	?	-20%	-2	1.6µM*
c1ccc2sc(SSc3nc4ccccc4s3)nc2c1	.	.	.	-5%	.	.
C=CCn1cnc2c(oc3ccccc32)c1=O	36	2%	-2%	-4%	25*	-15%
CC1(C)CC(=O)C(N=Nc2cccc(F)c2C#N)=C(O)C1	-3	2%	-12%	0%	-1	14µM*
COc1ccc(OC)c(CN(CCN2CCOCC2)C(=O)Nc2ccccc2)c1	43*	-4%	2%	3%	9	-2%
Cc1cccc(NC(=S)NCCc2ccccc2)n1	21	3%	?	-10%	6	?
Cc1ccc(CNc2ccc3c(c2)OCO3)c(C)c1	91*	-6%	?	.	44*	40µM*
COc1ccc(N2CCN(C3CCCN(Cc4cccc(C(C)=O)c4)C3)CC2)cc1 (centres undefined)	0	1%	5%	1%	4	4%
O=C(Oc1ccc2ccc(OC(=O)N3CCCCCC3)cc2c1)N1CCCCCC1	40*	4%	3%	1%	22*	-2%
Cc1cccc2nc(CSc3nc4ccccc4[nH]3)cn12	24	-3%	-4%	-3%	13	12%
C=C1c2ccccc2NC(=S)N1Cc1ccc2c(c1)OCO2	65*	-2%	-6%	-8%	41*	-18%
CCOC(=O)C1=CN(C(=O)OC(C)(C)C)C(CN2C(=O)COCC2=O)C1 (centres undefined)	-6	.	7%	.	1	.
c1ccc(C2=Nc3cccnc3C(c3ccccc3)=NN2)cc1	92*	7%	2%	-10%	34*	-4%
CCOC(=O)c1ccc(NC(=O)Cn2nc(C)c3ccccc3c2=O)cc1	.	9%	2%	-3%	1	0%
CC(Sc1nc(=O)cc(N)n1CCc1ccccc1)C(=O)Nc1ccccc1C#N (centres undefined)	.	.	.	3%	.	4%
Fc1cc2[nH]c(=S)[nH]c2c(Br)c1N1CCSCC1	47	-7%	8%	-23%	9.2*	-8%
C(=C\c1ccccc1)/C=N/Nc1nncc(-c2ccccc2)n1	-5	0%	1%	.	9	-8%
CCCCN(CC)CCCNC(=O)c1cc2c(=O)[nH]c3ccccc3c2s1	-5	9%	1%	1%	-4	45µM*
C=CC1=C[C@@H](O)C2OC2C12OCCCO2 (some centres undefined)	.	.	-2%[12.9 µM]	.	.	.
CCN(CC)c1ccc(S(=O)(=O)N2CCCCC2)cc1NC(=O)CSCc1c(C)noc1C	.	.	.	13%	.	.
